# Laboratory results reported in the supplement of paper PMC4466140.
# Molecular target: AgAbp1
# Assay: SPOT peptide array binding signal intensity (averaged, normalized) (arbitrary units (background-subtracted, floor 0; scale differs between SH3 domains)); higher = stronger binding of the SH3 domain to the peptide
# How it was run: (§1)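 GST-SH3 fusions from four yeast species, purified on glutathione Sepharose, were incubated at 10 μg/ml overnight at 4°C on membranes of synthetic 15-mer peptides in which cysteines were replaced with serines. Binding signal is the normalized, background-subtracted spot intensity averaged over replicates, in domain-specific arbitrary units.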
row,Binder,SPOT peptide array binding signal intensity
1,APPLPPTAPPPPSLP,≤ 0

# Molecular target: AgBbc1
# Assay: as above
# How it was run: as §1
row,Binder,SPOT peptide array binding signal intensity
1,APPLPPTAPPPPSLP,≤ 0

# Molecular target: AgBem1-D1
# Assay: as above
# How it was run: as §1
row,Binder,SPOT peptide array binding signal intensity
1,APPLPPTAPPPPSLP,≤ 0

# Molecular target: AgBzz1-D1
# Assay: as above
# How it was run: as §1
row,Binder,SPOT peptide array binding signal intensity
1,APPLPPTAPPPPSLP,≤ 0

# Molecular target: AgBzz1-D2
# Assay: as above
# How it was run: as §1
row,Binder,SPOT peptide array binding signal intensity
1,APPLPPTAPPPPSLP,3

# Molecular target: AgCyk3
# Assay: as above
# How it was run: as §1
row,Binder,SPOT peptide array binding signal intensity
1,APPLPPTAPPPPSLP,≤ 0

# Molecular target: AgFus1
# Assay: as above
# How it was run: as §1
row,Binder,SPOT peptide array binding signal intensity
1,APPLPPTAPPPPSLP,≤ 0

# Molecular target: AgHof1
# Assay: as above
# How it was run: as §1
row,Binder,SPOT peptide array binding signal intensity
1,APPLPPTAPPPPSLP,116

# Molecular target: AgHse1
# Assay: as above
# How it was run: as §1
row,Binder,SPOT peptide array binding signal intensity
1,APPLPPTAPPPPSLP,13

# Molecular target: AgLsb1
# Assay: as above
# How it was run: as §1
row,Binder,SPOT peptide array binding signal intensity
1,APPLPPTAPPPPSLP,≤ 0

# Molecular target: AgLsb4
# Assay: as above
# How it was run: as §1
row,Binder,SPOT peptide array binding signal intensity
1,APPLPPTAPPPPSLP,3

# Molecular target: AgMyo5
# Assay: as above
# How it was run: as §1
row,Binder,SPOT peptide array binding signal intensity
1,APPLPPTAPPPPSLP,2800

# Molecular target: AgNbp2
# Assay: as above
# How it was run: as §1
row,Binder,SPOT peptide array binding signal intensity
1,APPLPPTAPPPPSLP,≤ 0

# Molecular target: AgRvs167
# Assay: as above
# How it was run: as §1
row,Binder,SPOT peptide array binding signal intensity
1,APPLPPTAPPPPSLP,≤ 0

# Molecular target: AgSho1
# Assay: as above
# How it was run: as §1
row,Binder,SPOT peptide array binding signal intensity
1,APPLPPTAPPPPSLP,≤ 0

# Molecular target: AgSla1-D1-D2
# Assay: as above
# How it was run: as §1
row,Binder,SPOT peptide array binding signal intensity
1,APPLPPTAPPPPSLP,2

# Molecular target: AgSla1-D3
# Assay: as above
# How it was run: as §1
row,Binder,SPOT peptide array binding signal intensity
1,APPLPPTAPPPPSLP,0.5

# Molecular target: CaAbp1-D1
# Assay: as above
# How it was run: as §1
row,Binder,SPOT peptide array binding signal intensity
1,APPLPPTAPPPPSLP,≤ 0

# Molecular target: CaAbp1-D2
# Assay: as above
# How it was run: as §1
row,Binder,SPOT peptide array binding signal intensity
1,APPLPPTAPPPPSLP,≤ 0

# Molecular target: CaBbc1
# Assay: as above
# How it was run: as §1
row,Binder,SPOT peptide array binding signal intensity
1,APPLPPTAPPPPSLP,≤ 0

# Molecular target: CaBem1-D1
# Assay: as above
# How it was run: as §1
row,Binder,SPOT peptide array binding signal intensity
1,APPLPPTAPPPPSLP,1

# Molecular target: CaBzz1-D1
# Assay: as above
# How it was run: as §1
row,Binder,SPOT peptide array binding signal intensity
1,APPLPPTAPPPPSLP,≤ 0

# Molecular target: CaBzz1-D2
# Assay: as above
# How it was run: as §1
row,Binder,SPOT peptide array binding signal intensity
1,APPLPPTAPPPPSLP,≤ 0

# Molecular target: CaCyk3
# Assay: as above
# How it was run: as §1
row,Binder,SPOT peptide array binding signal intensity
1,APPLPPTAPPPPSLP,≤ 0

# Molecular target: CaFus1
# Assay: as above
# How it was run: as §1
row,Binder,SPOT peptide array binding signal intensity
1,APPLPPTAPPPPSLP,≤ 0

# Molecular target: CaHof1
# Assay: as above
# How it was run: as §1
row,Binder,SPOT peptide array binding signal intensity
1,APPLPPTAPPPPSLP,≤ 0

# Molecular target: CaHse1
# Assay: as above
# How it was run: as §1
row,Binder,SPOT peptide array binding signal intensity
1,APPLPPTAPPPPSLP,≤ 0

# Molecular target: CaLsb1
# Assay: as above
# How it was run: as §1
row,Binder,SPOT peptide array binding signal intensity
1,APPLPPTAPPPPSLP,≤ 0

# Molecular target: CaLsb4
# Assay: as above
# How it was run: as §1
row,Binder,SPOT peptide array binding signal intensity
1,APPLPPTAPPPPSLP,≤ 0

# Molecular target: CaMyo5
# Assay: as above
# How it was run: as §1
row,Binder,SPOT peptide array binding signal intensity
1,APPLPPTAPPPPSLP,2460

# Molecular target: CaNbp2
# Assay: as above
# How it was run: as §1
row,Binder,SPOT peptide array binding signal intensity
1,APPLPPTAPPPPSLP,7.5

# Molecular target: CaRvs167
# Assay: as above
# How it was run: as §1
row,Binder,SPOT peptide array binding signal intensity
1,APPLPPTAPPPPSLP,0.167

# Molecular target: CaRvs167-3
# Assay: as above
# How it was run: as §1
row,Binder,SPOT peptide array binding signal intensity
1,APPLPPTAPPPPSLP,2.5

# Molecular target: CaSho1
# Assay: as above
# How it was run: as §1
row,Binder,SPOT peptide array binding signal intensity
1,APPLPPTAPPPPSLP,8

# Molecular target: CaSla1-D1-D2
# Assay: as above
# How it was run: as §1
row,Binder,SPOT peptide array binding signal intensity
1,APPLPPTAPPPPSLP,≤ 0

# Molecular target: CaSla1-D3
# Assay: as above
# How it was run: as §1
row,Binder,SPOT peptide array binding signal intensity
1,APPLPPTAPPPPSLP,≤ 0

# Molecular target: ScAbp1
# Assay: as above
# How it was run: as §1
row,Binder,SPOT peptide array binding signal intensity
1,APPLPPTAPPPPSLP,0.5

# Molecular target: ScBbc1
# Assay: as above
# How it was run: as §1
row,Binder,SPOT peptide array binding signal intensity
1,APPLPPTAPPPPSLP,≤ 0

# Molecular target: ScBem1-D1
# Assay: as above
# How it was run: as §1
row,Binder,SPOT peptide array binding signal intensity
1,APPLPPTAPPPPSLP,0.5

# Molecular target: ScBzz1-D1
# Assay: as above
# How it was run: as §1
row,Binder,SPOT peptide array binding signal intensity
1,APPLPPTAPPPPSLP,≤ 0

# Molecular target: ScBzz1-D2
# Assay: as above
# How it was run: as §1
row,Binder,SPOT peptide array binding signal intensity
1,APPLPPTAPPPPSLP,≤ 0

# Molecular target: ScCyk3
# Assay: as above
# How it was run: as §1
row,Binder,SPOT peptide array binding signal intensity
1,APPLPPTAPPPPSLP,2

# Molecular target: ScFus1
# Assay: as above
# How it was run: as §1
row,Binder,SPOT peptide array binding signal intensity
1,APPLPPTAPPPPSLP,≤ 0

# Molecular target: ScHof1
# Assay: as above
# How it was run: as §1
row,Binder,SPOT peptide array binding signal intensity
1,APPLPPTAPPPPSLP,212

# Molecular target: ScHse1
# Assay: as above
# How it was run: as §1
row,Binder,SPOT peptide array binding signal intensity
1,APPLPPTAPPPPSLP,≤ 0

# Molecular target: ScLsb1
# Assay: as above
# How it was run: as §1
row,Binder,SPOT peptide array binding signal intensity
1,APPLPPTAPPPPSLP,≤ 0

# Molecular target: ScLsb2
# Assay: as above
# How it was run: as §1
row,Binder,SPOT peptide array binding signal intensity
1,APPLPPTAPPPPSLP,≤ 0

# Molecular target: ScLsb3
# Assay: as above
# How it was run: as §1
row,Binder,SPOT peptide array binding signal intensity
1,APPLPPTAPPPPSLP,≤ 0

# Molecular target: ScLsb4
# Assay: as above
# How it was run: as §1
row,Binder,SPOT peptide array binding signal intensity
1,APPLPPTAPPPPSLP,4

# Molecular target: ScMyo3
# Assay: as above
# How it was run: as §1
row,Binder,SPOT peptide array binding signal intensity
1,APPLPPTAPPPPSLP,3490

# Molecular target: ScMyo5
# Assay: as above
# How it was run: as §1
row,Binder,SPOT peptide array binding signal intensity
1,APPLPPTAPPPPSLP,3170

# Molecular target: ScNbp2
# Assay: as above
# How it was run: as §1
row,Binder,SPOT peptide array binding signal intensity
1,APPLPPTAPPPPSLP,0.5

# Molecular target: ScPex13
# Assay: as above
# How it was run: as §1
row,Binder,SPOT peptide array binding signal intensity
1,APPLPPTAPPPPSLP,≤ 0

# Molecular target: ScRvs167
# Assay: as above
# How it was run: as §1
row,Binder,SPOT peptide array binding signal intensity
1,APPLPPTAPPPPSLP,≤ 0

# Molecular target: ScSho1
# Assay: as above
# How it was run: as §1
row,Binder,SPOT peptide array binding signal intensity
1,APPLPPTAPPPPSLP,≤ 0

# Molecular target: ScSla1-D1-D2
# Assay: as above
# How it was run: as §1
row,Binder,SPOT peptide array binding signal intensity
1,APPLPPTAPPPPSLP,≤ 0

# Molecular target: ScSla1-D3
# Assay: as above
# How it was run: as §1
row,Binder,SPOT peptide array binding signal intensity
1,APPLPPTAPPPPSLP,0.5

# Molecular target: SpAbp1-D1
# Assay: as above
# How it was run: as §1
row,Binder,SPOT peptide array binding signal intensity
1,APPLPPTAPPPPSLP,≤ 0

# Molecular target: SpBbc1
# Assay: as above
# How it was run: as §1
row,Binder,SPOT peptide array binding signal intensity
1,APPLPPTAPPPPSLP,1

# Molecular target: SpBzz1-D1
# Assay: as above
# How it was run: as §1
row,Binder,SPOT peptide array binding signal intensity
1,APPLPPTAPPPPSLP,525

# Molecular target: SpBzz1-D2
# Assay: as above
# How it was run: as §1
row,Binder,SPOT peptide array binding signal intensity
1,APPLPPTAPPPPSLP,≤ 0

# Molecular target: SpCyk3
# Assay: as above
# How it was run: as §1
row,Binder,SPOT peptide array binding signal intensity
1,APPLPPTAPPPPSLP,1

# Molecular target: SpHof1
# Assay: as above
# How it was run: as §1
row,Binder,SPOT peptide array binding signal intensity
1,APPLPPTAPPPPSLP,≤ 0

# Molecular target: SpHof1-2
# Assay: as above
# How it was run: as §1
row,Binder,SPOT peptide array binding signal intensity
1,APPLPPTAPPPPSLP,4

# Molecular target: SpHof1-3
# Assay: as above
# How it was run: as §1
row,Binder,SPOT peptide array binding signal intensity
1,APPLPPTAPPPPSLP,0.5

# Molecular target: SpHse1
# Assay: as above
# How it was run: as §1
row,Binder,SPOT peptide array binding signal intensity
1,APPLPPTAPPPPSLP,10.5

# Molecular target: SpLsb1
# Assay: as above
# How it was run: as §1
row,Binder,SPOT peptide array binding signal intensity
1,APPLPPTAPPPPSLP,≤ 0

# Molecular target: SpLsb4
# Assay: as above
# How it was run: as §1
row,Binder,SPOT peptide array binding signal intensity
1,APPLPPTAPPPPSLP,≤ 0

# Molecular target: SpMyo1
# Assay: as above
# How it was run: as §1
row,Binder,SPOT peptide array binding signal intensity
1,APPLPPTAPPPPSLP,2050

# Molecular target: SpNbp2
# Assay: as above
# How it was run: as §1
row,Binder,SPOT peptide array binding signal intensity
1,APPLPPTAPPPPSLP,6.5

# Molecular target: SpPex13
# Assay: as above
# How it was run: as §1
row,Binder,SPOT peptide array binding signal intensity
1,APPLPPTAPPPPSLP,≤ 0

# Molecular target: SpRvs167
# Assay: as above
# How it was run: as §1
row,Binder,SPOT peptide array binding signal intensity
1,APPLPPTAPPPPSLP,24.3

# Molecular target: SpSla1-D1-D2
# Assay: as above
# How it was run: as §1
row,Binder,SPOT peptide array binding signal intensity
1,APPLPPTAPPPPSLP,≤ 0

# Molecular target: SpSla1-D3
# Assay: as above
# How it was run: as §1
row,Binder,SPOT peptide array binding signal intensity
1,APPLPPTAPPPPSLP,≤ 0
